Bioassay records: PubChem, National Center for Advancing Translational Sciences (NCATS)
ALOX12 inhib: inhibitors of human 12-lipoxygenase (ALOX12) | P18054 | purified 12-hLO, xylenol orange hydroperoxide absorbance | Potency, µM (titrated, usually from 57.1 µM), for the others: at the highest dose activity change, negative = inhibition, usual class: inhibitors | 0.12% of 150,000 active | AID 1452; further: potency means the concentration at half of the fitted maximal effect; nearly all actives have a fitted effect of over 55% in size
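Xylenol orange chromogenic assay: hydroperoxide from 12hLO oxidises Fe(II), giving red-shifted Fe(III)-XO absorbance. Conditions: 150 nM enzyme, 40 uM arachidonic acid, 25 mM Hepes pH 7.0, 0.01% Triton X-100, 30 min, room temperature.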
ALDH1A1 block: ALDH1A1 (human) enzyme inhibition. P00352. Purified ALDH1A1, NADH fluorescence, propionaldehyde substrate. Potency, µM (doses to about 75.3 µM), for inactives: at the highest dose activity, negative = inhibition, hits mostly inhibitors. 7.3% of 220,000 active; active means well fitted inhibition curve with a large enough effect, not every such curve was filed as active; inconclusive means small, poorly fitted or top-dose-only effect, or another doubt; inactive means no such curve, though single readings can be large or run the other way;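 further: potency means the concentration at half of the fitted maximal effect; plate controls were no enzyme wells and a reference inhibitor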
HPGD inh: blocks human HPGD enzyme activity. P15428. purified HPGD, NADH fluorescence kinetic, PGE2 substrate. Potency, µM, for inactives: top-dose activity change, negative = inhibition, actives largely listed as inhibitors. 4.3% of 150,000 active; active means well fitted inhibition curve with a large enough effect, not every such curve was filed as active; inconclusive means small, poorly fitted or top-dose-only effect, or another doubt; inactive means no such curve, though single readings can be large or run the other way; further: potency means the concentration at half of the fitted maximal effect
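NADH formation kinetics: reaction with 30 uM PGE2 and 1 mM NAD+ (final), 20 nM enzyme, Tris-HCl pH 8 with Tween 20, after 15 min compound preincubation at room temperature. Fluorescence change, last versus first of five reads.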
IMPase Li inh: cell-permeable IMPase inhibitors with lithium potentiation | Potency, µM (highest dose often 59.4 µM), for the others: at the highest dose activity, negative = IMPase inhibition, actives largely listed as inhibitors | CHO-M1 cells, IP1 TR-FRET (IP-One), carbachol + lithium | 0.35% of 210,000 active | AID 1457;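 further: IP1 builds up when IMPase is blocked and the TR-FRET signal falls; potency means the concentration at half of the fitted maximal effect; plate controls were basal vehicle for no effect and high inhibitor control for full effect; nearly all actives have a fitted effect of over 50% in size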
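CHO-M1, 2000 cells/well, 16–30 h culture; cpd + low Li+, 30 min 37C; lysis with d2-IP1/Eu-anti-IP1 Ab, 10 min RT; TR-FRET 665/620 ratio and 620 channel; AC50 via Hill.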
IMPase cell inh: membrane-permeable compound that blocks inositol monophosphatase; P97697; CHO-M1 cells, IP1 accumulation, HTRF TR-FRET ratio; inhibition (IP1 accumulation), % at 46.1 µM; 120,000 tested, under 10 active; active means well fitted curve in the direction sought with a large enough effect in the signal ratio, not every such curve was filed as active; inconclusive means small, poorly fitted or top-dose-only effect, or a change in a side signal; inactive means no such curve, though single readings can be large or run the other way; the % refers to the signal ratio;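 further: cells stimulated with carbachol in lithium chloride buffer; plate controls were DMSO basal wells for no effect and reference inhibitor wells for full effect; higher means more IMPase inhibition seen as more IP1 and lower FRET ratio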
Target sequence (P97697 whole entry, looked up): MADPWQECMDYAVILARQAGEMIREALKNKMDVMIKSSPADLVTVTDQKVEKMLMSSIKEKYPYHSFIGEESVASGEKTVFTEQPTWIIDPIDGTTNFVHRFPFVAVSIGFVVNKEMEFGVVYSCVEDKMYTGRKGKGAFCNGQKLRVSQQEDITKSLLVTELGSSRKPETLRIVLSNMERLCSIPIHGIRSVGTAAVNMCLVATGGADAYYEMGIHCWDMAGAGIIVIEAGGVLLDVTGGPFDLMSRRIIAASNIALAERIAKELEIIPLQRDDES
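The IP-One HTRF competitive assay in carbachol-stimulated CHO-M1 cells quantifies cellular IP1. Compounds spanned up to 46 uM final, and activity is expressed as AC50 from concentration-response fits of the ratio and donor data.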
NPSR antag: antagonists of human neuropeptide S receptor cAMP signaling | Q6W5P4 | CHO-NPSR cells, cAMP TR-FRET, antagonist mode | Potency, µM (top dose mostly 38.3 µM), for the others: at the highest dose activity change, negative = inhibition, usual class: inhibitors | 1% of 220,000 active | AID 1461; further: potency means the concentration at half of the fitted maximal effect; nearly all actives have a fitted effect of over 50% in size
Target sequence (Q6W5P4 whole entry, looked up): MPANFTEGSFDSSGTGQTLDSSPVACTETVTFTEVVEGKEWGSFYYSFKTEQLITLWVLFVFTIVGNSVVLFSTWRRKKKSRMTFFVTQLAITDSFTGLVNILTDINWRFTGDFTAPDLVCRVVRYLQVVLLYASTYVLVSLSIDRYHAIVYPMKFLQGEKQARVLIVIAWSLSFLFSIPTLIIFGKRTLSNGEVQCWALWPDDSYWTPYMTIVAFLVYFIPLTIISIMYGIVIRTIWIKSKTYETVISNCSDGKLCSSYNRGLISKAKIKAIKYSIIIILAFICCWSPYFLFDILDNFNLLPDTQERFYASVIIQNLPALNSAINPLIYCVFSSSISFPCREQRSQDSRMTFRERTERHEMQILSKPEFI
* = called active by the depositor; ? = inconclusive; / = no result given; [ ] = another dose, or the depositor's remark. Compounds with a hit are over-represented: about 8.9% of the library has one in this group of screens. Unless noted, the call rests on the fitted dose curve; in most records, active means well fitted curve in the direction sought with a large enough effect; inconclusive means small, poorly fitted or top-dose-only effect, or another doubt; inactive means no such curve, though single readings can be large; an effect the other way counts as inactive or inconclusive. Unless noted, on the % scale 0 is the no-effect control and ±100 the full control effect.

SMILES	ALOX12 inhib	ALDH1A1 block	HPGD inh	IMPase Li inh	IMPase cell inh	NPSR antag
N#Cc1c(NC(=O)C2C3C=CC(C3)C2C(=O)O)sc2c1CCCCC2 (configuration not stated)	/	13µM*	/	1%	/	-10%
COc1ccc(OC)c(C2=NOC(C(=O)N3CCCc4ccccc43)C2)c1 (configuration not stated)	6%	11µM*	-25%	27%[38.3 µM]	-11	-5%[46.1 µM]
COC(=O)c1cc(NC(=O)C2CC=CCC2C(=O)O)cc(C(=O)OC)c1 (configuration not stated)	-10%	13µM*	-7%	-1%	4	-10%[46.1 µM]
COCCCN1CN(Cc2ccccc2)CNC1=S	1%	8.9µM*	-7%	-4%	0	4%[46.1 µM]
COc1cc(SC#N)ccc1N=Cc1c(C)[nH]n(-c2ccc(C)cc2C)c1=O	-16%	0.71µM*	8.9µM*	8%[38.3 µM]	15	-13%[46.1 µM]
O=S(=O)(c1ccc(NC(=S)NN=C(Cc2ccccc2)Cc2ccccc2)cc1)N1CCOCC1	/	18µM*	/	13%	/	-1%
CCN(CC)c1ccc(/C=N/NC(=O)c2ccccn2)cc1	/	/	/	/	/	39%
Cc1cccc(-n2ccnc2CN2CCN(C(C)C)C(CCO)C2)c1 (configuration not stated)	/	/	/	/	/	17%
COc1cc(OC)cc(C(=O)N[C@H](C(=O)Nc2nc3c(s2)CCCC3)C(C)C)c1	-1%	?	-7%	7%	/	-40%
COc1ccc(-c2nnc3ccc(SC)nn23)cc1	1%	?	32µM*	-17%[38.3 µM]	9	-4%[46.1 µM]
CCOC(=O)c1cnc(SC2CC(=O)N(c3ccccc3)C2=O)nc1N (configuration not stated)	-5%	?	-1%	-9%[38.3 µM]	0	-10%[46.1 µM]
O=C(NCc1ccccn1)c1ccc2ccccc2n1	3%	-6%	-17%	0%	1	14%
CCOC(=O)c1c(NC(=O)c2ccc(Cl)s2)sc(C)c1C	-10%	?	?	12%[38.3 µM]	-8	-5%[46.1 µM]
CCN(CC)S(=O)(=O)c1ccc(N2CCOCC2)c(NC(=O)c2c3c(nc4ccccc24)CCC3)c1	-4%	6.3µM*	-1%	11%	/	22%
O=C(c1ccco1)N1CCC2(CCCN(Cc3ccccc3)C2)CC1	-3%	28µM*	-2%	33%	/	/
CCOC(=O)CN1C(=O)C(Sc2n[nH]c(-c3ccc(C)cc3)n2)CCc2ccccc21 (configuration not stated)	-10%	3%	-4%	19%[38.3 µM]	-1	-27%[46.1 µM]
CN(C)c1ccc(P(=O)(OCc2ccccc2)C(O)c2ccc(Br)cc2)cc1 (configuration not stated)	/	/	/	/	/	-10%
FC(F)(F)c1ccccc1-c1ccc2ncnc(N3CCOCC3)c2c1	/	?	/	15%	/	/
C(=N\Nc1nc2ccccc2[nH]1)/c1cccc2nccnc12	/	/	/	/	/	-1%
O=C(Cn1nc(C(F)(F)F)c2c1CCCC2)NCCN1CCOCC1	1%	4%	1%	-7%[38.3 µM]	0	2%[46.1 µM]
O=C(c1nn(Cc2ccccc2)c(=O)c2ccccc12)N1CCc2ccccc2C1	-9%	0.89µM*	-6%	15%[38.3 µM]	13	?
Cn1nnnc1Sc1ncnc2scc(-c3ccccc3)c12	-2%	-4%	-1%	-4%[38.3 µM]	17	2%[46.1 µM]
COc1cccc(C2=CC(c3cccc(OC)c3OC)n3nnnc3N2)c1 (configuration not stated)	-5%	?	-26%	20%[38.3 µM]	1	?
CC1CCCCN1S(=O)(=O)c1ccc(NC(=O)CSc2nnnn2C)cc1 (configuration not stated)	-2%	22µM*	-30%	-9%[38.3 µM]	-3	-4%[46.1 µM]
CCOc1cc(C=O)ccc1OCC(N)=O	/	11µM*	/	-2%	/	-20%
SMILES	ALOX12 inhib	ALDH1A1 block	HPGD inh	IMPase Li inh	IMPase cell inh	NPSR antag
CCN(CC)C1=CC2=CC(=C(C#N)C#N)CCC2CC1 (configuration not stated)	-13%	2.2µM*	-18%	18%	/	-23%
CN1C(=O)CSc2ccc(NC(=O)N3CCC(N4CCCCC4)CC3)cc21	0%	10%	-5%	9%[38.3 µM]	7	-1%[46.1 µM]
CCN1CCN(c2ccc(N=Cc3ccccc3O)cc2)CC1	/	-2%	/	7%	/	-2%
COc1ccc(-c2cc(N)n(S(=O)(=O)c3c(F)c(F)c(F)c(F)c3F)n2)cc1OC	-20%	32µM*	-21%	12%[38.3 µM]	1	?
COCCOC(=O)c1[nH]c2c(c1C)C(=O)CC(c1ccc(N(C)C)cc1)C2 (configuration not stated)	0%	14µM*	-6%	24%[38.3 µM]	2	-21%[46.1 µM]
COc1ccc(C2NC(=S)N(c3ccccc3)C(C)=C2C(=O)Nc2ccccc2)cc1 (configuration not stated)	?	2µM*	-16%	-8%[38.3 µM]	-2	?
Cc1ccc(/C=c2/sc3n(c2=O)CCCN=3)o1	-4%	3.5µM*	-27%	7%	9	-8%[46.1 µM]
COC(=O)c1ccc(CSC(=N)N)o1	/	3%	/	8%	/	-26%
O=C(Cc1ccccc1)n1nc(-c2ccco2)nc1SCc1ccccc1	1%	?	4.5µM*	45%[38.3 µM]	5	-9%[46.1 µM]
Cc1ccc(S(=O)(=O)c2nc(S(C)(=O)=O)sc2NCC2CCCO2)cc1 (configuration not stated)	-1%	?	-9%	-7%[38.3 µM]	-7	-14%[46.1 µM]
Cc1onc(-c2c(Cl)cccc2Cl)c1C(=O)Nn1cnnc1	3%	7%	-13%	-7%[38.3 µM]	3	-12%[46.1 µM]
Cc1csc(NC(=O)Cc2ccccc2[N+](=O)[O-])n1	1%	-4%	-5%	1%	/	8%
